From the antibiotic and cytotoxicity screens of Wong et al. (2023)
In all, about 39,000 compounds went through this assay and about 3,300 (8.5%) were called active. What follows is part of a selection rich in actives, with near analogues and random picks from the rest.

tested on: HepG2; experiment: cytotoxicity call (relative viability < 0.9); conditions: 10 µM

Compound | cytotoxicity call
CC1CN(c2c(F)c(N)c3c(=O)c(C(=O)O)cn(C4CC4)c3c2F)CC(C)N1 (centres undefined) | inactive
Cc1noc(C)c1S(=O)(=O)Nc1cccc2c1O[C@H](CN(C)C(=O)NC(C)C)[C@H](C)CN([C@@H](C)CO)C2=O | inactive
C[C@H](CO)N1C[C@H](C)[C@@H](CN(C)C(=O)Nc2ccc3c(c2)OCO3)Oc2ccc(NC(=O)Nc3cccc4ccccc34)cc2C1=O | inactive
C[C@@H]1CN([C@H](C)CO)C(=O)c2cc(NC(=O)CCCN(C)C)ccc2O[C@@H]1CN(C)S(=O)(=O)c1cccs1 | inactive
Cc1ccc(S(=O)(=O)Nc2ccc3c(c2)C(=O)N([C@@H](C)CO)C[C@H](C)[C@H](CN(C)Cc2ccc(Oc4ccccc4)cc2)O3)cc1 | inactive
Cc1noc(C)c1NC(=O)Nc1ccc2c(c1)C(=O)N([C@@H](C)CO)C[C@@H](C)[C@H](CN(C)S(C)(=O)=O)O2 | inactive
C[C@@H]1CN([C@@H](C)CO)C(=O)Cc2cc(NS(=O)(=O)c3ccccc3)ccc2O[C@@H]1CN(C)Cc1ccc(Cl)c(Cl)c1 | active
CCCCCC[C@@H](O)CC=CCCCCCCCC(=O)O | inactive
N=C(N)SC=CC(=O)O | inactive
C[C@@H]1CN([C@H](C)CO)C(=O)c2cccc(NC(=O)c3cnccn3)c2O[C@@H]1CN(C)Cc1ccccc1 | inactive
C[C@H]1CN([C@@H](C)CO)C(=O)Cc2cc(NC(=O)Nc3ccc(C(F)(F)F)cc3)ccc2O[C@H]1CN(C)S(C)(=O)=O | inactive
COc1cccc(S(=O)(=O)N(C)C[C@H]2Oc3ncc(C#CCC(C)C)cc3C(=O)N([C@H](C)CO)C[C@H]2C)c1 | inactive
C[C@@H]1CCCCO[C@H](CN(C)C(=O)Nc2ccc(F)cc2)[C@H](C)CN([C@H](C)CO)C(=O)c2cc(NC(=O)c3ccncc3)ccc2O1 | inactive
CN(C)CCCNC(=O)[C@H]1[C@H](CO)[C@H]2Cn3c(ccc(-c4cccc(C(=O)N(C)C)c4)c3=O)[C@@H]1N2 | inactive
C[C@@H]1CN([C@@H](C)CO)S(=O)(=O)c2ccc(C#CC(C)(C)O)cc2O[C@H]1CN(C)Cc1ccc(F)cc1 | inactive
Cc1noc(C)c1NC(=O)Nc1ccc2c(c1)C(=O)N([C@H](C)CO)C[C@H](C)[C@@H](CN(C)Cc1ccccc1)OCCCC[C@H](C)O2 | inactive
C[C@H](CO)N1C[C@H](C)[C@H](CN(C)Cc2ccc(C(F)(F)F)cc2)Oc2ccc(NC(=O)Cc3ccccc3)cc2CC1=O | active
C[C@@H]1CN([C@@H](C)CO)C(=O)c2cc(NC(=O)Nc3cccc4ccccc34)ccc2O[C@@H]1CN(C)Cc1ccncc1 | inactive
COc1ccc(CNC(=O)C[C@H]2C[C@H]3c4cc(NS(=O)(=O)c5ccc(F)cc5)ccc4O[C@H]3[C@H](CO)O2)cc1 | inactive
FC(F)(F)c1nc2ccccc2[nH]1 | inactive
C[C@H](O)C#Cc1ccc2c(c1)O[C@H](CN(C)C(=O)CN(C)C)[C@@H](C)CN([C@@H](C)CO)S2(=O)=O | inactive
C[C@H]1CCCCO[C@@H](CN(C)C(=O)Nc2ccccc2)[C@@H](C)CN([C@@H](C)CO)C(=O)c2cc(NS(=O)(=O)c3ccc(Cl)cc3)ccc2O1 | inactive
CCOC(=O)Cn1cc(F)c(=O)[nH]c1=O | inactive

Compound | cytotoxicity call
C[C@H](CO)N1C[C@H](C)[C@@H](CN(C)S(=O)(=O)c2ccccc2C#N)OCc2cnnn2CCCC1=O | inactive
Cc1noc(C)c1S(=O)(=O)N(C)C[C@@H]1OCCCC[C@H](C)Oc2ccc(NS(=O)(=O)c3cn(C)cn3)cc2C(=O)N([C@H](C)CO)C[C@@H]1C | inactive
C[C@H]1CCCCO[C@H](CN(C)CC2CC2)[C@@H](C)CN([C@@H](C)CO)C(=O)c2cc(NC(=O)Nc3ccc(C(F)(F)F)cc3)ccc2O1 | inactive
CCOC(=O)[C@H](C(C)=O)[C@H]1CCS(=O)(=O)C1 | inactive
COc1ccc(S(=O)(=O)Nc2cccc3c2O[C@H](CN(C)C(=O)Nc2cccc4ccccc24)[C@@H](C)CN([C@@H](C)CO)C3=O)cc1 | inactive
C[C@@H]1O[C@@H](Oc2c(-c3cc(O)c(O)c(O)c3)oc3cc(O)cc(O)c3c2=O)[C@H](O)[C@H](O)[C@H]1O | inactive
C[C@H](CO)N1C[C@H](C)[C@@H](CN(C)Cc2ccc3c(c2)OCO3)Oc2ccc(NC(=O)Cn3cnnn3)cc2C1=O | inactive
C[C@@H]1CCCCO[C@H](CN(C)S(=O)(=O)c2ccc(Cl)cc2)[C@H](C)CN([C@@H](C)CO)C(=O)c2cc(NS(=O)(=O)c3ccccc3)ccc2O1 | inactive
C[C@@H]1CN([C@@H](C)CO)C(=O)c2cccc(NC(=O)Nc3cccc4ccccc34)c2O[C@@H]1CN(C)S(=O)(=O)c1ccc(Cl)cc1 | inactive
Cc1noc(C)c1NC(=O)Nc1ccc2c(c1)C(=O)N([C@@H](C)CO)C[C@@H](C)[C@@H](CN(C)C(=O)NC1CCCCC1)OCCCC[C@@H](C)O2 | inactive
O=C(Nc1ccc(C(F)(F)F)cc1)Nc1ccc2c(c1)[C@@H]1C[C@H](CC(=O)N3CCc4ccccc4C3)O[C@@H](CO)[C@@H]1O2 | inactive
C[C@H]1CN([C@@H](C)CO)C(=O)c2cccc(NC(=O)Nc3ccc(C(F)(F)F)cc3)c2O[C@H]1CN(C)Cc1ccc(Cl)c(Cl)c1 | inactive
Cc1ccc(S(=O)(=O)Nc2ccc3c(c2)C(=O)N([C@H](C)CO)C[C@@H](C)[C@@H](CN(C)Cc2ccc(C(F)(F)F)cc2)O3)cc1 | active
C[C@H]1CCCCO[C@H](CN(C)C(=O)Nc2ccc3c(c2)OCO3)[C@@H](C)CN([C@@H](C)CO)C(=O)c2cc(NC(=O)Nc3ccc(C(F)(F)F)cc3)ccc2O1 | inactive
COc1ccc(NC(=O)Nc2ccc3c(c2)CC(=O)N([C@H](C)CO)C[C@@H](C)[C@H](CN(C)Cc2ccc(-c4ccccc4)cc2)O3)cc1 | inactive
C[C@@H]1CN([C@@H](C)CO)C(=O)c2cc(NS(=O)(=O)c3ccc(F)cc3)ccc2O[C@@H](C)CCCCO[C@@H]1CN(C)S(=O)(=O)c1ccc(Cl)cc1 | inactive
O=C(CCCCCC(=O)Nc1ccccc1O)N/N=C/C[P+](c1ccccc1)(c1ccccc1)c1ccccc1 | inactive
C[C@@H]1CCCCO[C@@H](CN(C)Cc2ccncc2)[C@@H](C)CN([C@@H](C)CO)C(=O)c2cc(NC(=O)Nc3ccc(F)cc3)ccc2O1 | inactive
O=C1C=CC(=O)N1c1ccc(O)cc1 | active
C[C@H](CO)N1C[C@H](C)[C@@H](CN(C)Cc2ccc3c(c2)OCO3)Oc2ccc(NC(=O)Nc3cccc4ccccc34)cc2CC1=O | inactive
CCCNC(=O)N1C[C@H](O)COC[C@@H]2O[C@H](CC(=O)NCCCN3CCOCC3)CC[C@H]21 | inactive
O=C(O)[C@H]1CCCC[C@@H]1C(=O)N1CCOCC1 | inactive
C[C@@H]1CCCCO[C@@H](CN(C)S(=O)(=O)c2cccs2)[C@H](C)CN([C@H](C)CO)C(=O)c2cc(NS(=O)(=O)c3ccc(Cl)cc3)ccc2O1 | active

Compound | cytotoxicity call
CCN(CC)CCOc1ccc(Nc2ncc3cc(-c4c(Cl)cccc4Cl)c(=O)n(C)c3n2)cc1 | active
COC1C(C(=O)O)OC(C)C(O)C1O.COC1OC(C(=O)O)C(O)C(O)C1O (centres undefined) [ALGINIC ACID [Mol Wt ~200,000; monomers shown] ] | active
NC(=O)NC(=O)C[C@H]1Nc2ccccc2NC1=O | inactive
C[C@H]1CN([C@@H](C)CO)C(=O)c2cc(C#CCc3ccccc3)cnc2O[C@@H]1CN(C)C(=O)Cc1cccnc1 | inactive
C[C@@H]1CN([C@@H](C)CO)C(=O)c2cc(N(C)C)ccc2O[C@@H](C)CCCCO[C@@H]1CN(C)C(=O)Nc1ccc(C(F)(F)F)cc1 | active
C[C@@H]1CN([C@H](C)CO)C(=O)c2cc(NC(=O)Cc3ccccc3)ccc2O[C@@H](C)CCCCO[C@H]1CN(C)C(=O)Nc1ccccc1 | active
C=C(C)CNc1nc(-c2ccccc2)c(-c2ccccc2)s1 | inactive
COc1ccc(S(=O)(=O)N(C)C[C@@H]2Oc3ccc(NC(=O)C4CC4)cc3C(=O)N([C@@H](C)CO)C[C@H]2C)cc1 | inactive
Cc1noc(C)c1NC(=O)N(C)C[C@H]1Oc2ccc(NC(=O)Cn3cnnn3)cc2CC(=O)N([C@H](C)CO)C[C@@H]1C | inactive
C[C@H]1CN([C@@H](C)CO)C(=O)Cc2cc(NC(=O)CCC(F)(F)F)ccc2O[C@H]1CN(C)Cc1ccc(-c2ccccc2)cc1 | active
Nc1nc2c(ncn2COC(CO)CO)c(=O)[nH]1.O | inactive
C[C@@H]1CN([C@@H](C)CO)C(=O)c2cc(NC(=O)Nc3ccc(C(F)(F)F)cc3)ccc2O[C@@H](C)CCCCO[C@H]1CN(C)Cc1ccncc1 | inactive
C[C@@H]1CN([C@H](C)CO)C(=O)c2cc(NC(=O)CCCCCC(=O)Nc3ccccc3N)ccc2O[C@H]1CN(C)Cc1ccc(-c2ccccc2)cc1 | active
CCC1(O)CC2CN(CCc3c([nH]c4ccccc34)C(C(=O)OC)(c3cc4c(cc3OC)N(C)C3C(O)(C(=O)OC)C(OC(C)=O)C5(CC)C=CCN6CCC43C65)C2)C1.O=S(=O)(O)O (centres undefined) | active
CCCC(=O)Nc1ccc2c(c1)C(=O)N(C)C[C@@H](OC)[C@@H](C)CN(Cc1ccc(-c3ccccn3)cc1)[C@H](C)CO2 | inactive
C[C@H]1CCCCO[C@H](CN(C)C(=O)Nc2cccc3ccccc23)[C@@H](C)CN([C@@H](C)CO)C(=O)c2cc(NC(=O)CCC(F)(F)F)ccc2O1 | active
C[C@H](CO)N1C[C@H](C)[C@H](CN(C)Cc2ccccc2)OCCCC[C@H](C)Oc2ccc(NS(=O)(=O)c3ccccc3)cc2C1=O | inactive
C[C@H]1CN([C@@H](C)CO)C(=O)c2cc(C#Cc3ccncc3)cnc2O[C@H]1CN(C)S(=O)(=O)c1ccccc1F | active
O=C(C[C@@H]1C[C@H]2c3cc(NC(=O)c4cccnc4)ccc3O[C@H]2[C@@H](CO)O1)NCc1cc(F)ccc1F | inactive
CO[C@H](CN(C)S(=O)(=O)c1cn(C)cn1)[C@H](C)CN(C(=O)Nc1ccc(C(F)(F)F)cc1)[C@@H](C)CO | inactive
C[C@H](CO)N1C[C@H](C)[C@@H](CN(C)Cc2ccc(C(F)(F)F)cc2)OCCCC[C@H](C)Oc2ccc(NC(=O)CCCN(C)C)cc2C1=O | inactive
C[C@@H]1CCCCO[C@H](CN(C)Cc2ccc(C(=O)O)cc2)[C@@H](C)CN([C@@H](C)CO)C(=O)c2cc(NC(=O)Cc3ccccc3)ccc2O1 | inactive
Cc1noc(C)c1S(=O)(=O)Nc1ccc2c(c1)CC(=O)N([C@H](C)CO)C[C@@H](C)[C@H](CN(C)Cc1ccc(-c3ccccc3)cc1)O2 | inactive
